# Data from PubChem BioAssay (Tox21).
# Inconclusive results are not listed. Values without a mark were called inactive. How the calls were made is not given here.
# Assay: qHTS assay to identify small molecule antagonists of the estrogen related receptor signaling pathway with the pleiotropic PPARgamma coactivator (PGC) from Tox21 10K library (AID 1224841); further: actives are mostly falling curves and most rising ones were filed inactive; nearly all actives have a fitted effect of over 50% in size
# Details: PGC/ERR reporter cell line, ONE-Glo luciferase, 18 h; series mostly up to 92.4 µM; activity, negative = inhibition: at the top concentration
# Source text: U.S. Tox21 Program National Center for Advancing Translational Sciences [NCATS] NIH Chemical Genomics Center [NCGC] U.S. Environmental Protection Agency [EPA] National Institutes of Environmental Health Sciences [NIEHS] National Toxicology Program [NTP] U.S. Food and Drug Administration [FDA] Tox21 Assay Overview: Estrogen related receptors (ERRs), the first orphan nuclear receptors discovered, play an important role in the control of cellular energy metabolism. ERRs are required for high-energy production in response to the environmental challenges. The pleiotropic PPARgamma coactivator (PGC) is a major partner of ERR and a key regulator in energy homeostasis. Together they have been implicated in the etiology of metabolic disorders such as Type 2 diabetes and metabolic syndrome. ERR-alpha was also identified as an adverse marker for breast cancer progression; ERR-alpha-positive tumors have a poor prognosis. To screen and to identify environmental compounds that perturb the ERR and PGC/ERR signaling pathways could provide valuable information for potential therapeutic or preventive measures in the treatment of metabolic disease. For identifying PGC/ERR antagonists, PGC/ERR cell line (provided by NTP) has been used to screen Tox21 10K library.
# Tox21 Assay Protocol Summary: The PGC/ERR cells were dispensed at 2,000 cells/5 ul/well in 1536-well white plates using a Multidrop dispenser. After the assay plates were incubated at a 37 C/5% CO2 incubator for 6 hours, 23 nL of compounds dissolved in DMSO, positive and negative controls or DMSO only was transferred to the assay plate by a pin tool. The plates were incubated at 37 C for 18 hours. 4 ul/well of One-Glo reagent was added into the assay plates using a Flying Reagent Dispenser. After 30-minute incubation at room temperature, the luminescence intensity in the plates was measured using a ViewLux plate reader.
# On the % scale 0 is the no-effect control and ±100 the full control effect.
row,Structure (SMILES),"activity, negative = inhibition"
1,COC(=O)CCSCCC(=O)OC,0.574%
2,COc1c(N2C[C@@H]3CCCN[C@@H]3C2)c(F)cc2c(=O)c(C(=O)O)cn(C3CC3)c12,24% [at 42.5 µM]
3,NS(=O)(=O)c1ccccc1Cl,0.213%
4,CCc1cccc2c(CCO)c[nH]c12,12.8% [at 42.5 µM]
5,C[C@H]1C[C@@H](O)CC(C)(C)C1,-5.27%
6,CN1CCN(c2cc3c(cc2F)c(=O)c(C(=O)O)cn3-c2ccc(F)cc2)CC1,4.19% [at 42.5 µM]
7,O=C1CCCN1C1CCCCC1,-10.8%
8,CC(C)(C)NCCNC(C)(C)C,5.55%
9,CCCCC(CC)COC(=O)c1ccccc1O (stereo not given),-1.13% [at 42.5 µM]
10,CCCCOCCOCCOCCCC,2.14%
11,CCCCNC(=O)NCCCC,-1.21%
12,COCCCOCCCOC,6.84%
13,O=C(CCCN1CCN(c2ccccn2)CC1)c1ccc(F)cc1,-3.73% [at 42.5 µM]
14,N#Cc1ccc(C2CCCc3cncn32)cc1 (stereo not given),-22.4% [at 42.5 µM]
15,O=c1[nH]c(=O)n([C@H]2C[C@H](O)[C@@H](CO)O2)cc1I,49.9% [at 42.5 µM]
16,COC(=O)NN,-0.734%
17,Cc1c(O)cccc1O,-12.4%
18,CCC=O,0.105%
19,COC(=O)CC(C)=O,0.191%
20,O=c1cc(CO)occ1O,2.58% [at 42.5 µM]

row,Structure (SMILES),"activity, negative = inhibition"
1,COc1ccc2c(c1)c(CC(=O)OCC(=O)O)c(C)n2C(=O)c1ccc(Cl)cc1,-5.94% [at 42.5 µM]
2,CCc1ccc(O)c(OC)c1,6.55%
3,CCOC(=O)c1c(C)n(C)c2ccc(O)cc12,4.66% [at 42.5 µM]
4,CC(=O)Nc1ccc(S(N)(=O)=O)cc1,8.76%
5,CC(=O)CC(C)C,7.08%
6,CCCCCCCCCCCCCCCCC,7.43%
7,CC(C)(C)c1nnc(NS(=O)(=O)c2ccccc2)s1,-1.92% [at 42.5 µM]
8,CC(=O)Nc1c(I)cc(I)c(C(=O)O)c1I,3.69% [at 42.5 µM]
9,CCCCCOC(=O)CCCCC,-16%
10,N[C@H]1CN(c2c(F)cc3c(=O)c(C(=O)O)cn(C4C[C@H]4F)c3c2Cl)CC12CC2 (stereo not given in full),7.96% [at 42.5 µM]
11,CCS(=O)(=O)c1ccc(OC)c(C(=O)OC)c1,-1.37% [at 42.5 µM]
12,Nc1c[n+](N2CCOCC2)no1,-1.56% [at 42.5 µM]
13,CC(C)CCCC(C)N (stereo not given),25.1% [at 42.5 µM]
14,CC(=O)c1ccccc1O,15.2%
15,CCOC(=O)c1cccc(N)c1,0.809% [at 42.5 µM]
16,Cc1cccn2c(=O)c(-c3nnn[nH]3)cnc12,13.5% [at 19 µM]
17,C[C@](N)(Cc1ccc(O)cc1)C(=O)O,-1.66% [at 8.39 µM]
18,CC(=O)OCC(=O)[C@@]1(O)CCC2C3CCC4=CC(=O)CC[C@]4(C)C3[C@@H](O)C[C@@]21C (stereo not given in full),8.95% [at 42.5 µM]
19,CCc1nccnc1CC,4.39% [at 19 µM]
20,CC/C=C\CC/C=C/C(OCC)OCC,15.3%
